Here are results for 92 compounds from PubChem BioAssay AID651699 (Sanford-Burnham Center for Chemical Genomics, 2012).

In general, inhibition refers to the drop in the measured response relative to a control, in per cent.

Hit rate of the full screen: of about 360,000 compounds, about 2,100 (0.58%) were called active. The entries come from a sample that favours actives as a whole. Unmarked numbers belong to inactive results. Cut-off read from the data, not from the text of the source: active = inhibition above about 36%; inactive = the rest.

For this test, the target named is NEDD8-conjugating enzyme Ubc12 (Homo sapiens) + NEDD8-activating enzyme E1 regulatory subunit (Homo sapiens) (UniProt P61081+Q13564). Description: NEDD8 transfer onto cullin, blockade – biochemical, TR-FRET, uHTS, NAE and Ubc12, primary screen (AID 651699). As to conditions: TR-FRET cullin neddylation, at 25 µM, stronger effect = higher value.
Sequence of NEDD8-conjugating enzyme Ubc12 (Homo sapiens) + NEDD8-activating enzyme E1 regulatory subunit (Homo sapiens) (P61081 whole entry, looked up): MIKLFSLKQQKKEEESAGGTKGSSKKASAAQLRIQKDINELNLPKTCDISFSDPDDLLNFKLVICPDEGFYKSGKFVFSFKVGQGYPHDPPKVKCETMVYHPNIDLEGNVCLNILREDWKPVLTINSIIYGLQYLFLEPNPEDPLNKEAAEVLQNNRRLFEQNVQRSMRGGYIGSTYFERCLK
Sequence of NEDD8-conjugating enzyme Ubc12 (Homo sapiens) + NEDD8-activating enzyme E1 regulatory subunit (Homo sapiens) (Q13564 whole entry, looked up): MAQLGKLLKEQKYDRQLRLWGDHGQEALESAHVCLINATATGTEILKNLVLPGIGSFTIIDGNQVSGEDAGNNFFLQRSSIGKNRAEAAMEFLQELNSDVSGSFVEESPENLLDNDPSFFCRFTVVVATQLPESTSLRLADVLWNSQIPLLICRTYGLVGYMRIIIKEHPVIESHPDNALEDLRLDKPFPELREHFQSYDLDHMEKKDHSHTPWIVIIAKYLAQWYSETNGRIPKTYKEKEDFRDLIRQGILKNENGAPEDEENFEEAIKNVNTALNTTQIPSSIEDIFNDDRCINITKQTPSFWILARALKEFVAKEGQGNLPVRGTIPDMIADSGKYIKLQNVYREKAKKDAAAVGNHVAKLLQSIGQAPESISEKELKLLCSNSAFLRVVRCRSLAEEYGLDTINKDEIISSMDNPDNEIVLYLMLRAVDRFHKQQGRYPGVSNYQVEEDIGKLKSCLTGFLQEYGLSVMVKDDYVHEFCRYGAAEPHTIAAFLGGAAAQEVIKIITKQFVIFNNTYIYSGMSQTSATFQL
On to `CCSC1=NCCN1S(=O)(=O)c1ccc(F)cc1`, for which the inhibition is 8.82%.

Turning to `N#Cc1ccc(S(=O)(=O)NCC(=O)OCC(=O)NCCc2ccccc2)cc1`, the inhibition is -11.3%. The value for `CN(C(=O)COC(=O)c1cc(-c2ccco2)nc2ccccc12)C1CCS(=O)(=O)C1` (configuration not stated) was -19.8%; that for `CCOc1ccc2[nH]c(C(=O)N/N=C/c3cccc(OC)c3OC)cc2c1` was 45.1% (active). The value for `COc1ccc(N2C(=O)CC(Sc3n[nH]c(-c4ccc(C)cc4)n3)C2=O)cc1` (configuration not stated) was 0.38%; that for `CCN1C(=O)/C(=C\N2CCOCC2)SC1=S` was -15.3%. The value for `Cn1c(=O)c(C(=O)Nc2ncccn2)c(O)c2ccccc21` was 27.6%; that for `Cc1noc(C)c1COc1ccc2ccc(=O)oc2c1` was 42.9% (active); that for `CN(Cc1ccccc1)C(=O)CCC1CCN(C(=O)c2ccco2)CC1` was 6.05%.

As for `CCOc1cc(/C=N/Nc2cc(C)nc3ccc(C)cc23)ccc1O`, the inhibition was 39.9% (active). Take `COc1ccc2[nH]c(=O)c(CN(CC3CCCO3)C(=O)Nc3ccccc3)cc2c1` (configuration not stated): the inhibition was 21.1%. The value for `O=C(NCc1cccc(C(F)(F)F)c1)c1ccc2sc(COCCO)nc2c1` was 3.36%.

For the compound `COCCn1c(C)cc(C(=O)COC(=O)/C=C/c2cccc(OC)c2)c1C`, the inhibition is 12.7%. The value for `S=c1[nH]nc(/C=C/c2ccccc2)o1` was 40.5% (active); that for `COc1ccc(/C=C/C(=O)OCC(=O)N2CCN(S(=O)(=O)c3ccc(C)cc3C)CC2)cc1OC` was 24.4%; that for `Cc1cc(=O)[nH]c(SCc2ccc(Cl)cc2)n1` was -1.58%. Next, `CCOc1cc(C(=O)Nc2ccc(S(=O)(=O)Nc3cnc4ccccc4n3)cc2)cc(OCC)c1OCC`: 6.73%; `Cc1ccc(-n2c(SCC(=O)Nc3ncc(Cl)cc3Cl)nc3ccccc32)cc1`: 3.23%.

With `CC(CCO)Nc1nc2c([nH]1)c(=O)n(C)c(=O)n2C` (configuration not stated), the inhibition was 10.7%.

As for `Cc1noc(C)c1C(=O)OCC(=O)/C=C1\N(C)c2ccccc2C1(C)C`, the inhibition was 43.7% (active).

Regarding `CC(C)Cc1nc(N2CCOCC2)c(C#N)c2c1CCC2`, the inhibition was 44.8% (active). As to `CCO[C@H]1OC(C(=O)NCc2ccccc2)=C[C@@H](c2coc3ccccc3c2=O)[C@@H]1CCCO`, the inhibition was -9.63%. Next, `CC(=O)Nc1nc(C)c(-c2csc(Nc3ccc(S(N)(=O)=O)cc3)n2)s1`: 77% (active); `COc1cccc(C(=O)N/N=C(\C)c2cccc(NC(=O)c3ccc(F)cc3)c2)c1OC`: -8.13%; `CC1(C)C2CC=C(/C=N/NC(=O)C3CC3)C1C2` (configuration not stated): -0.11%.

As for `O=C(N[C@H]1C/C=C\C(c2ccc(F)cc2)N(Cc2ccccc2)C(=O)C1)OCC1c2ccccc2-c2ccccc21` (some centres not stated), the inhibition was -23.7%. On to `O=C(NNC(=O)C1C2CCC(C2)C1C(=O)O)c1ccc(Cl)cc1` (configuration not stated), for which the inhibition was 2.72%. Next, `NC(=O)C1(C(N)=O)OC1c1ccc(Cl)cc1Cl` (configuration not stated): -3.19%. For `COC(=O)C1=CN(Cc2ccc(OC)cc2)C=C(C(=O)OC)C1c1ccc(O)c(OC)c1`, the inhibition was 40.7% (active). Turning to `COc1cccc(C2CC(c3cccs3)=NN2C(=O)CSC2=NCCS2)c1OC` (configuration not stated), the inhibition is 47.3% (active).

Turning to `O=C(NCCc1ccc(F)cc1)c1n[nH]c2ccccc12`, the inhibition was 9.02%. Next, `CCCNC(=O)CCn1nc(-c2ccccc2)c2ccccc2c1=O`: -0.32%; `CC(=O)Cc1nsc(NC(=O)c2ccc(Cl)cc2Cl)n1`: 12.4%; `Cc1ncc(CO)c(/C=N/NC(=O)c2cccc(S(=O)(=O)N3CCCC3)c2)c1O`: 47.2% (active). Regarding `CCN(CCNC(=O)C1=C(C)C(=O)OC12CCC(C)CC2)c1ccccc1` (configuration not stated), the inhibition is 0.38%.

`CC(Sc1nc2c([nH]c3ccccc32)c(=O)n1C)c1ccccc1` (configuration not stated): the inhibition was -4.19%. With `COCC(=O)N(C)[C@H]1C[C@H]2c3cc(Oc4ccccc4C)ccc3CCN2C(=O)[C@H]1[C@H](C)O`, the inhibition is 2.1%. Consider `Oc1ccccc1CNc1ncc(Br)cc1Br`, for which the inhibition was -3.76%.

With `COc1ccc(C2CC(c3cccs3)=NN2C(=O)COC(=O)c2cc3ccccc3cc2O)cc1OC` (configuration not stated), the inhibition was 0.97%. Take `Cc1ccc2[nH]c3c(=O)n(CC(=O)NCCc4ccc(Cl)cc4)ncc3c2c1`: the inhibition is -2.38%. Next, `CCCCNc1nc2ccccc2nc1NS(=O)(=O)c1cccs1`: 19.1%; `CCN(CC)CCCN1C(=O)C(=O)/C(=C(/O)c2c(C)nc3ccccn23)C1c1ccc(C)o1` (configuration not stated): -7.73%; `CCCCCCC(=O)Nc1nc(C)c(-c2csc(Nc3cccc(OC)c3)n2)s1`: -13.8%. For `COc1cc(/C(=C/c2ccccc2)c2ccccc2)c2c(c1)oc1ccccc12`, the inhibition was 49.4% (active). Regarding `CCC(C)c1ccc(NC(=O)COC(=O)C2CCCC2)cc1` (configuration not stated), the inhibition is -5.48%. As for `Cc1nn(-c2ccccc2)c(NC(=O)c2cccs2)c(-c2ccc(Cl)cc2)c1=O`, the inhibition was 5.28%. With `Cc1ccc2occ(/C=N/NC(=O)c3ccccc3C)c(=O)c2c1`, the inhibition was 42.8% (active). As for `O=C1N[C@H](Cc2c[nH]c3ccccc23)COC(=O)[C@H](Cc2ccc(F)cc2)C/C=C\C[C@H]1CC(=O)N(CCO)Cc1ccccc1`, the inhibition is -4.67%. The value for `CCN(/N=C/c1ccccc1)c1cc(=O)n(C)c(=O)[nH]1` was 14.3%; that for `Cc1ccc(C(=O)NNC(=O)OC(C)(C)C)c(Cl)c1` was -8.95%. The value for `CCCn1nc(NS(=O)(=O)c2ccc(F)cc2)c2cc3ccccc3nc21` was -5.34%; that for `C[C@H](O)[C@@H]1C(=O)N2CCc3c([nH]c4ccccc34)[C@@H]2C[C@@H]1N(C)C(=O)Nc1ccc(F)cc1` was 50.2% (active). Consider `Cc1cccc(N2CCN(C(=O)CN(C)S(=O)(=O)c3ccc4c(c3)CCC(=O)N4)CC2)c1C`, for which the inhibition is 4.09%. With `NS(=O)(=O)c1ccc2nc(NC(=O)CS(=O)(=O)c3ccc(F)cc3)sc2c1`, the inhibition is 1.17%. Regarding `Cc1ccc(S(=O)(=O)N(Cc2cc3ccccc3[nH]c2=O)CC2CCCO2)cc1` (configuration not stated), the inhibition is 11.6%.

For `CSCCC(NC(=O)c1ccc(Cl)cc1Cl)C(=O)NNC(=O)c1csc(N2CCOCC2)n1` (configuration not stated), the inhibition is 31%. Next, `CS(=O)(=O)Nc1cccc(C2=NN(C(=O)c3cccc(F)c3)C(c3cccs3)C2)c1` (configuration not stated): -5.27%. Take `COc1cccc(NC(=O)c2nn(-c3ccc(OC)cc3OC)c(=O)c3ccccc23)c1`: the inhibition is -9.58%.

In the case of `CN(Cc1nc2ccccc2c(=O)[nH]1)Cc1cc(=O)oc2ccc3ccccc3c12`, the inhibition is 10.8%. As for `CCCCc1cc2c(s1)CCCC/C2=N/O`, the inhibition was -11.4%. Turning to `CCN1CCCC1Cn1cnc2c([nH]c3cc(OC)ccc32)c1=O` (configuration not stated), the inhibition was 1.83%. Next, `COc1cccc(/C=C/C(=O)OCC(=O)N2CCCc3ccccc32)c1`: 40.6% (active); `Cc1ccc(NC(=O)CC2C(=O)N(Cc3ccccc3)C(=S)N2NC(=O)c2cccc(F)c2)c(C)c1` (configuration not stated): 2.05%. As for `CC(C)c1ccc(CC(=O)N2CCC2(C)C(=O)NS(=O)(=O)c2ccc(C(C)(C)C)cc2)cc1` (configuration not stated), the inhibition was -0.27%. Next, `Cn1c(=O)c(Sc2ccc(Cl)cc2)c(O)c2ccccc21`: -5.74%; `CCOc1ccc2nc(NCCNC(=O)C(C)(C)C)c(C)cc2c1`: 42.5% (active); `O=C(N/N=C/c1ccccc1O)C1CCCC1`: 44.9% (active). The value for `O=C(NCc1cccnc1)Nc1cccc(NC(=O)NCc2cccnc2)c1F` was 2.41%; that for `O=C(N/N=C/c1ccoc1)c1ccc(Cl)cc1Cl` was 1.29%.

For the compound `O=C(NNc1c2ccccc2nc2ccccc12)c1cc2ccccc2cc1O`, the inhibition was -10.9%. For `Cc1ccc(-c2cc(C(=O)N/N=C/C=C/c3ccccc3)n[nH]2)o1`, the inhibition is -6.17%.

For `CC1CCCC(NC(=O)CN2CCN(Cc3ccc(Cl)cc3)C2=O)C1C` (configuration not stated), the inhibition was 5.5%. Regarding `Cn1c(N2CCOCC2)c(C=O)c2ccccc21`, the inhibition was 13.5%. Take `CCCN(c1ccc(C(C)C)cc1)S(=O)(=O)c1c(C)[nH]c(=O)[nH]c1=O`: the inhibition was -4.15%. As for `O=C(NNC1=NCCC1)c1cccc(S(=O)(=O)N2CCCCC2)c1`, the inhibition was 3.17%. Take `CCOC(=O)c1cc(C(C)C)sc1NC(=O)COC(=O)c1nccnc1N`: the inhibition was 45.2% (active).

As for `O=C(NCc1cccc(Cl)c1)C1=CC=CN2CCS(=O)(=O)N=C12`, the inhibition was 33% (active). The value for `COC(=O)c1ccc2nc(-c3ccc(F)cc3)c(Cc3ccc(C)cc3)n2c1` was 36.3%; that for `COc1ccc2c(c1)C(C)=CC(C)(C)N2C(=O)CNCc1ccc2c(c1)OCO2` was -2.09%; that for `O=C(C[C@@H]1C/C=C\CCC(=O)OC[C@@H]2CCCN2C1=O)NCCO` was -13.4%.

`CC(C)Cc1nc(Cl)c(C#N)c2c1CCC2`: the inhibition was -5.13%. As to `COc1ccc([N+](=O)[O-])cc1C1NN=C(c2cccc3ccccc23)S1` (configuration not stated), the inhibition is -3.56%. For `O=[N+]([O-])c1ccc2c(c1)C(O)n1nc(-c3ccccc3)nc1S2` (configuration not stated), the inhibition is -7.67%.

For the compound `CCOC(=O)C1CCCN(C(=O)C2CCN(S(=O)(=O)c3ccc(Cl)c(C(F)(F)F)c3)CC2)C1` (configuration not stated), the inhibition is -19.5%. The value for `COC(=O)C1(C(=O)OC)C[C@H](c2ccccc2)N(Cc2ccccc2OC)[C@@H]1c1ccccc1` was -0.75%; that for `CCN1CCCC1CNC(=O)Cn1cnc2ccc(S(=O)(=O)N3CCC(C)CC3)cc2c1=O` (configuration not stated) was -2.38%. Take `CC(=O)N(c1ccc2oc(=O)sc2c1)S(=O)(=O)c1ccc(C)cc1`: the inhibition is 0.47%. On to `O=c1cc(CN2CCN(c3cccc(Cl)c3)CC2)c2cc3c(cc2o1)CCCC3`, for which the inhibition is -45.2%.

Regarding `O=C(CSc1nnc(-c2ccncc2)n1C1CCCCC1)Nc1ccccc1`, the inhibition was -3.98%. The value for `Cc1ccc(C)c(NC(=O)NNC(=O)c2ccc3ccccc3c2O)c1` was 41.2% (active). The value for `O=C(NCc1cccc(Cl)c1)C1CCN(c2nnc(N3CCCC3=O)s2)CC1` was 9.68%. The value for `NC(=O)Cn1c(=O)oc2ccccc21` was 4.87%.
